Records with an inconclusive call do not appear. Activity calls are given as the source filed them. The calls were made as follows, unless noted: active = hit-call score of the fitted dose curve at least 0.9, where 1 is the maximum; inactive = score below 0.9.
Key:
[1] = CCTE_Shafer_MEA_dev_correlation_coefficient_mean: CCTE's Neural Network Formation Assay for Mean Correlation Coefficient, Shafer Lab (AID 2284093)
Procedure, shortened: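 Primary rat cortical neurons on PEI-coated 48-well MEA plates (16 electrodes/well) were exposed from plating day 0 through DIV12, with compound renewed at DIV5 and 9. Pairwise spike correlations were averaged per well; trapezoidal AUC across DIV5, 7, 9, 12.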

[2] = UKN2_HCS_IMR90_neural_migration: University of Konstanz (UKN) Leist Lab Neural Crest Cell Migration Assay in human induced IMR90 Pluripotent Stem Cells (UKN2) (AID 2284204); details: actives raise or lower the signal
Procedure, shortened: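 iPSC-derived IMR90 neural crest cells on PLO/laminin/fibronectin were seeded around silicone stoppers; after stopper removal, migration in N2-S medium with EGF and FGF ran 24 h before 24 h chemical exposure. Calcein-AM/Hoechst high-content imaging; bidirectional fit versus DMSO.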

[3] = UKN4_HCS_LUHMES_neurite_outgrowth: University of Konstanz (UKN) Leist Lab Neurite Outgrowth Assay in human LUHMES cells (UKN4) (AID 2284206); details: actives raise or lower the signal
Procedure, shortened: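 Human LUHMES neuronal precursors, differentiated 2 days then replated without cAMP and GDNF, exposed to compounds for 24 h. Neurite area imaged by high-content microscopy after calcein-AM live staining; Hoechst H-33342 for viability; bidirectional fit versus DMSO.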

[4] = IUF_NPC1b_proliferation_BrdU_72hr: Leibniz Research Institute for Environmental Medicine (IUF) 72-hour Neural Progenitor Cell Bromodeoxyuridine (BrdU) Proliferation Assay (NPC1b) (AID 2284207)
Procedure, shortened: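 hNPC spheres (primary, GW 16-19 fetal cortex), single sphere/well, EGF+FGF medium; 72 h compound, no renewal; BrdU pulse last 16 h; luminescent ELISA; activity vs DMSO baseline; growth-factor withdrawal as positive control.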

[5] = IUF_NPC1a_proliferation_area_72hr: Leibniz Research Institute for Environmental Medicine (IUF) 72-hour Neural Progenitor Cell Proliferation Area Assay (NPC1a) (AID 2284208)
Procedure, shortened: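 Proliferation is scored as sphere area gain in primary human fetal neural progenitors treated for 72 h in EGF/FGF-containing medium. Viability, LDH and BrdU readouts come from the same wells.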

[6] = IUF_NPC1_viability_72hr: Viability Assessment at 72 hours in the Leibniz Research Institute for Environmental Medicine (IUF) Neural Progenitor Cell Proliferation Assay (NPC1) (AID 2284209)
Procedure, shortened: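 Single spheres (0.25-0.35 mm) of human fetal cortex-derived neural progenitor cells were grown in proliferation medium with EGF and FGF at 37C and 5% CO2. They were exposed for 72 h without renewal, and viability was read by alamar blue resorufin fluorescence.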

[7] = CCTE_Mundy_HCI_Cortical_NOG_NeuriteLength: CCTE's Neurite Outgrowth Assay in rat cortical cells for Neurite Length, Mundy Lab (AID 2284213);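 also: neurites imaged about 48 to 50 h after chemical exposure began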
Procedure, shortened: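 Neurite length was read by high-content imaging of βIII-tubulin-labelled neurites in rat primary cortical cultures. Activity was fitted relative to DMSO.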

[8] = CCTE_Mundy_HCI_Cortical_Synap_Neur_Matur_NeuriteSpotCountPerNeuron: CCTE's Synaptogenesis and Neurite Maturation Assay in rat cortical cells for Neurite Spot Count per Neuron Count, Mundy Lab (AID 2284215)
Procedure, shortened: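 Synapse density is scored as synaptophysin spots along neurites per neuron in fixed rat cortical neurons, measured at DIV 12 after chemical dosing at DIV 7. DMSO is the negative control and activity baseline.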

[9] = CCTE_Mundy_HCI_Cortical_Synap_Neur_Matur_SynapseCount: CCTE's Synaptogenesis and Neurite Maturation Assay in rat cortical cells for Synapse Count, Mundy Lab (AID 2284218)
Procedure, shortened: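 Rat primary cortical cultures, AraC at DIV 5, chemical dosing DIV 7 to DIV 12 (288.33 h). Fixed cells stained for MAP2, synaptophysin and Hoechst; synapses per neuron counted by high-content imaging, loss of signal versus DMSO.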

[10] = CCTE_Mundy_HCI_hN2_NOG_NeuriteCount: CCTE's Neurite Outgrowth Assay in human hN2 cells for Neurite Count, Mundy Lab (AID 2284219; active = hit-call score of the fitted dose curve at least 0.9, where 1 is the maximum)
Procedure, shortened: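 In this morphology assay, hNP1-derived neurons received test chemical 2 h post-plating and were fixed two days later in warm paraformaldehyde/sucrose containing Hoechst 33342. Neurites, labelled by rabbit anti-βIII-tubulin (1:800) and Alexa Fluor-488 (1:500), were counted automatically.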

[11] = CCTE_Mundy_HCI_hN2_NOG_NeuriteLength: CCTE's Neurite Outgrowth Assay in human hN2 cells for Neurite Length, Mundy Lab (AID 2284220; active = hit-call score of the fitted dose curve at least 0.9, where 1 is the maximum)
Procedure, shortened: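 Using βIII-tubulin immunofluorescence and Hoechst nuclear counterstain, this component quantifies neurite length in hNP1-derived neurons.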

[12] = CCTE_Mundy_HCI_hN2_NOG_NeuronCount: CCTE's Neurite Outgrowth Assay in human hN2 cells for Neuron Count, Mundy Lab (AID 2284221; active = hit-call score of the fitted dose curve at least 0.9, where 1 is the maximum)
Procedure, shortened: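 Read-out is the number of betaIII-tubulin-positive neurons imaged by automated high-content analysis, with DMSO as negative control.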

[13] = CCTE_Mundy_HCI_Cortical_Synap_Neur_Matur_CellBodySpotCount: CCTE's Synaptogenesis and Neurite Maturation Assay in rat cortical cells for Cell Body Spot Count, Mundy Lab (AID 2284223)
Procedure, shortened: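 Synapse number at neuronal cell bodies was quantified as synaptophysin puncta per neuron in rat cortical cultures exposed from DIV 7 to DIV 12. Values were normalised to DMSO.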

[14] = UKN4_HCS_LUHMES_cell_viability: Viability Assessment in the University of Konstanz (UKN) Leist Lab Neurite Outgrowth Assay in human LUHMES cells (UKN4) (AID 2284232)
Procedure, shortened: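 LUHMES precursors differentiated 2 days, replated at 30000 cells/well without cAMP/GDNF, then compound-treated 24 h. Viability from Hoechst H-33342 and calcein-AM live staining (30 min) by high-content fluorescence imaging; bidirectional fit versus DMSO.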

[15] = UKN2_HCS_IMR90_cell_viability: Viability Assessment in the University of Konstanz (UKN) Leist Lab Neural Crest Cell Migration Assay in human induced IMR90 Pluripotent Stem Cells (UKN2) (AID 2284233);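 also: viability of neural crest cells differentiated from IMR90 iPSC measured by calcein-AM fluorescence imaging; cells exposed to compound for 24 h after a 24 h migration phase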
Procedure, shortened: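 iPSC-derived (IMR90) neural crest cells seeded around silicone stoppers on PLO/laminin/fibronectin; after 24 h migration in N2-S with EGF/FGF, chemical added for 24 h. Calcein-AM/Hoechst stained 30 min, high-content imaged; bidirectional fit versus DMSO.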

[16] = CCTE_Mundy_HCI_Cortical_NOG_NeuronCount: CCTE's Neurite Outgrowth Assay in rat cortical cells for Neuron Count, Mundy Lab (AID 2284236; active = hit-call score of the fitted dose curve at least 0.9, where 1 is the maximum;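 also: neurons counted by imaging betaIII-tubulin and Hoechst stained cortical cells; cells exposed to compound for about 48 hours before fixation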)
Procedure, shortened: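 Read-out: neuron number by high-content imaging of betaIII-tubulin (Alexa Fluor-488) and Hoechst-labelled rat primary cortical cells.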

[17] = CCTE_Mundy_HCI_hNP1_Casp3_7: CCTE's Caspase-Glo 3/7 Assay in human neuroprogenitor cells for Apoptosis, Mundy Lab (AID 2284240)
Procedure, shortened: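 Neuroepithelial-lineage stem cells from WA09 embryonic cells were treated with chemicals after 40–44 h of culture. Twenty-four hours later, caspase-3/7 activation was detected luminescently after a 30 min room-temperature reagent step, with DMSO as baseline.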

[18] = CCTE_Mundy_HCI_Cortical_Synap_Neur_Matur_NeuronCount: CCTE's Synaptogenesis and Neurite Maturation Assay in rat cortical cells for Neuron Count, Mundy Lab (AID 2284242; active = hit-call score of the fitted dose curve at least 0.9, where 1 is the maximum)
Procedure, shortened: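 Rat primary cortical cells, AraC added at DIV 5, dosed with media change from DIV 7 to DIV 12. Fixed, Hoechst-stained and immunolabelled for MAP2 and synaptophysin; neuron number counted by high-content imaging, loss fitted versus DMSO.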

[19] = IUF_NPC2c_oligodendrocyte_migration_120hr: Leibniz Research Institute for Environmental Medicine (IUF) 120-hour Neural Progenitor Cell Migration Assay for Oligodendrocyte Migration (NPC2c) (AID 2284297);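 also: O4-positive oligodendrocyte migration distance divided by radial glia migration distance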
Procedure, shortened: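 Primary hNPC spheres migrating on extracellular matrix, exposed five days to a 7-point dilution series with solvent control. Oligodendrocyte migration was scored by high-content imaging of O4 immunostaining and expressed relative to radial glia distance.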

[20] = IUF_NPC2a_radial_glia_migration_120hr: Leibniz Research Institute for Environmental Medicine (IUF) 120-hour Neural Progenitor Cell Migration Assay for Radial Glia Migration (NPC2a) (AID 2284298)
Procedure, shortened: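 In this multiplexed test, fetal hNPC spheres migrate radially on poly-D-lysine/laminin in N2 medium (37C, 5% CO2, pH 7.2-7.6) under continuous compound exposure over five days. Migration is scored at 120 h from automated Hoechst nuclear imaging.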

[21] = IUF_NPC2a_radial_glia_migration_72hr: Leibniz Research Institute for Environmental Medicine (IUF) 72-hour Neural Progenitor Cell Migration Assay for Radial Glia Migration (NPC2a) (AID 2284299)
Procedure, shortened: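 Human fetal neural progenitor spheres (0.3 mm) plated on poly-D-lysine/laminin in N2 differentiation medium and exposed from day 0 at 7 concentrations; radial glia migration distance from sphere edge measured at 72 h on brightfield images, mean of four directions, vs DMSO.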

[22] = IUF_NPC3_neuronal_differentiation_120hr: Leibniz Research Institute for Environmental Medicine (IUF) 120-hour Neuronal Differentiation Assay (NPC3) (AID 2284301)
Procedure, shortened: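 Primary human fetal neural progenitor spheres (GW 16-19, 0.3 mm) plated on poly-D-lysine/laminin in N2 medium, exposed from day 0 for 120 h with half-medium refresh at day 3. TUBB3+ cells as percent of Hoechst nuclei in migration area; DMSO baseline.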

[23] = IUF_NPC4_neurite_length_120hr: Leibniz Research Institute for Environmental Medicine (IUF) 120-hour Neuronal Morphology Assay for Neurite Length (NPC4) (AID 2284302)
Procedure, shortened: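 Human fetal cortex (GW 16-19) neural progenitor spheres, 0.3 mm, were plated on poly-D-lysine/laminin in N2 differentiation medium and exposed from day 0 for 120 h, half-feeding at day 3. Mean TUBB3+ neurite length (µm) came from skeletonized images, relative to DMSO.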

[24] = IUF_NPC5_oligodendrocyte_differentiation_120hr: Leibniz Research Institute for Environmental Medicine (IUF) 120-hour Oligodendrocyte Differentiation Assay (NPC5) (AID 2284304; active = hit-call score of the fitted dose curve at least 0.9, where 1 is the maximum;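 also: primary human fetal neural progenitor spheres plated to migrate and differentiate; share of O4-positive cells among Hoechst nuclei found by CNN image analysis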)
Procedure, shortened: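 Human primary NPC neurospheres migrating and differentiating on laminin for 120 h under continuous compound exposure (serial dilution, solvent control). Endpoint: percent O4+ oligodendrocytes among Hoechst nuclei, detected by CNN image analysis, with DMSO as negative control.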

[25] = IUF_NPC2-5_cytotoxicity_72hr: Cytotoxicity Assessment at 72 hours in the Leibniz Research Institute for Environmental Medicine (IUF) Neural Progenitor Cell Migration and Differentiation Assay for Cytotoxicity (NPC2-5) (AID 2284306; active = hit-call score of the fitted dose curve at least 0.9, where 1 is the maximum;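 also: LDH release into supernatant measured by resorufin fluorescence marking membrane damage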)
Procedure, shortened: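 Human fetal (GW 16-19) neural progenitor spheres, 0.3 mm, plated on poly-D-lysine/laminin in N2 differentiation medium and exposed from day 0 to 7 concentrations plus solvent control (DMSO ≤0.1%). LDH-dependent resazurin-to-resorufin fluorescence in supernatant at 72 h.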

[26] = IUF_NPC2-5_cytotoxicity_120hr: Cytotoxicity Assessment at 120 hours in the Leibniz Research Institute for Environmental Medicine (IUF) Neural Progenitor Cell Migration and Differentiation Assay (NPC2-5) (AID 2284307; active = hit-call score of the fitted dose curve at least 0.9, where 1 is the maximum;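 also: LDH released into supernatant as membrane damage marker via resorufin fluorescence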)
Procedure, shortened: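 Fluorescence (RFU) from LDH-driven resazurin reduction in medium supernatants measured loss of membrane integrity after 120 h of compound exposure of differentiating primary human neural progenitor spheres on an extracellular matrix.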

[27] = IUF_NPC2-5_cell_number_120hr: Cell Number Assessment at 120 hours in the Leibniz Research Institute for Environmental Medicine (IUF) Neural Progenitor Cell Migration and Differentiation Assay (NPC2-5) (AID 2284308);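 also: count of Hoechst-stained nuclei in migration zone around plated human neural progenitor spheres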
Procedure, shortened: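 Cell number is taken as all Hoechst-positive nuclei detected in the area into which cells migrate out of the sphere, scored at 120 h and referenced to DMSO solvent control, which was kept at no more than 0.1%.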

[28] = IUF_NPC2-5_viability_120hr: Viability Assessment at 120 hours in the Leibniz Research Institute for Environmental Medicine (IUF) Neural Progenitor Cell Migration and Differentiation Assay (NPC2-5) (AID 2284312)
Procedure, shortened: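 Human fetal (GW 16-19) neural progenitor spheres of 0.3 mm were plated on poly-D-lysine/laminin in N2 differentiation medium and exposed from day 0 for 120 h, with half-medium refresh at day 3. Viability was read as alamar blue resazurin-to-resorufin fluorescence against DMSO.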

[29] = IUF_NPC1_cytotoxicity_72hr: Cytotoxicity Assessment at 72 hours in the Leibniz Research Institute for Environmental Medicine (IUF) Neural Progenitor Cell Proliferation Assay (NPC1) (AID 2284332; active = hit-call score of the fitted dose curve at least 0.9, where 1 is the maximum;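 also: rising LDH signal means more cytotoxicity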)
Procedure, shortened: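 Human fetal neural progenitor spheres (0.3 mm) in EGF/FGF proliferation medium, 37C, exposed 72 h without renewal. LDH release in supernatant read by resorufin fluorescence; gain of signal scored relative to dynamic range.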

Measured: AC50

C[C@@H]1C[C@H]2[C@@H]3CCC4=CC(=O)C=C[C@]4(C)[C@@]3(F)[C@@H](O)C[C@]2(C)[C@@]1(O)C(=O)CO
active: [4] 90.1 nM | [7] 21100 nM | [26] 24 nM
inactive: all other assays above
